Key:
[1] = target: Serine/threonine-protein kinase MARK2 (Homo sapiens) (UniProt Q7KZI7); conditions: at 1 µM
[2] = target: PAS domain-containing serine/threonine-protein kinase (Homo sapiens) (UniProt Q96RG2); conditions: at 0.1 µM
[3] = target: PAS domain-containing serine/threonine-protein kinase (Homo sapiens) (UniProt Q96RG2); conditions: at 1 µM
[4] = target: Phosphorylase b kinase gamma catalytic chain, skeletal muscle/heart isoform (Homo sapiens) (UniProt Q16816); conditions: at 0.1 µM
[5] = target: Phosphorylase b kinase gamma catalytic chain, skeletal muscle/heart isoform (Homo sapiens) (UniProt Q16816); conditions: at 1 µM
[6] = target: T1, Phosphorylase b kinase gamma catalytic chain, liver/testis isoform (Homo sapiens) (UniProt P15735); conditions: at 0.1 µM
T1 sequence (whole entry): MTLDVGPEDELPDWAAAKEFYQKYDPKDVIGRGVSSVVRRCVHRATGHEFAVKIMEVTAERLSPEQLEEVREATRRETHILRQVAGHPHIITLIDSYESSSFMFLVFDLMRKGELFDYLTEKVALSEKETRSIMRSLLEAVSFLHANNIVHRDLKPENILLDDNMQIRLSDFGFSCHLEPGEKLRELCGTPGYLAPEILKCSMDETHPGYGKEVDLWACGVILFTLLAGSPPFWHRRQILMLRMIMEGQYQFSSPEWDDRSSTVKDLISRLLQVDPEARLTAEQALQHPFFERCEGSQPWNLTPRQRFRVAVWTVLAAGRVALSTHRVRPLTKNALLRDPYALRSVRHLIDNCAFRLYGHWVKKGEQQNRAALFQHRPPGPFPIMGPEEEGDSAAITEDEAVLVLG

[7] = target: T1, Phosphorylase b kinase gamma catalytic chain, liver/testis isoform (Homo sapiens); conditions: at 1 µM
[8] = target: Serine/threonine-protein kinase pim-1 (Homo sapiens) (UniProt P11309); conditions: at 0.1 µM
[9] = target: Serine/threonine-protein kinase pim-1 (Homo sapiens) (UniProt P11309); conditions: at 1 µM
[10] = target: Serine/threonine-protein kinase pim-2 (Homo sapiens) (UniProt Q9P1W9); conditions: at 0.1 µM;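 note: reported value is the mean percent inhibition of PIM2, measured in the GSK PKIS kinase inhibitor set screen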
Serine/threonine-protein kinase pim-2 (Homo sapiens), sequence (Q9P1W9 whole entry, looked up): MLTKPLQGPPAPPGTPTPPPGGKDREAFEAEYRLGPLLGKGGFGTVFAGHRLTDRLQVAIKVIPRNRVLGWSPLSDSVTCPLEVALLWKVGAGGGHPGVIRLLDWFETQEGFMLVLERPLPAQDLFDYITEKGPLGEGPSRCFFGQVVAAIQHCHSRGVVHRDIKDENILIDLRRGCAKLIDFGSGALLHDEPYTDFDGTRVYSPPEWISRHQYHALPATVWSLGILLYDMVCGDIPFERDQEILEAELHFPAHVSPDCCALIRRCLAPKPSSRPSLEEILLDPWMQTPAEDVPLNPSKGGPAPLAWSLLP

Phosphorylase b kinase gamma catalytic chain, skeletal muscle/heart isoform (Homo sapiens), sequence (Q16816 whole entry, looked up, canonical isoform): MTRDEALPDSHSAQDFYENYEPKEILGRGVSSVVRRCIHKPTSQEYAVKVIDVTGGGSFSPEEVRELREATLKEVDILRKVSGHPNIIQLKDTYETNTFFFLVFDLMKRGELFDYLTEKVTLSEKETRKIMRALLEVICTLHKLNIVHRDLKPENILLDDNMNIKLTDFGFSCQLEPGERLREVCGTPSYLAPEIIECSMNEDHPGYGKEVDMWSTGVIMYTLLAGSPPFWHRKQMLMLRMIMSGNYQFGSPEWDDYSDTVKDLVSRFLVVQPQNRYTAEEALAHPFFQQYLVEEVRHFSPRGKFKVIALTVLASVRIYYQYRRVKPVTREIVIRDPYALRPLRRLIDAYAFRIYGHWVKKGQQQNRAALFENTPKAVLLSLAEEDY
Serine/threonine-protein kinase pim-1 (Homo sapiens), sequence (P11309 whole entry, looked up): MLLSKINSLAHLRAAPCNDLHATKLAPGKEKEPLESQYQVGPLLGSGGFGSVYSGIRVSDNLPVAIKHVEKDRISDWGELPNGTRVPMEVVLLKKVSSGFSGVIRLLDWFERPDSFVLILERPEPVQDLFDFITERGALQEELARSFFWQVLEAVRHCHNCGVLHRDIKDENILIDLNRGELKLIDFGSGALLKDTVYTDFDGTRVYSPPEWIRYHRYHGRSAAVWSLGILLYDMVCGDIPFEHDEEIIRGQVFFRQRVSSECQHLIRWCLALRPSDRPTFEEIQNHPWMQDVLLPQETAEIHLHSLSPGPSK
PAS domain-containing serine/threonine-protein kinase (Homo sapiens), sequence (Q96RG2 whole entry, the tested form may be a part, canonical isoform): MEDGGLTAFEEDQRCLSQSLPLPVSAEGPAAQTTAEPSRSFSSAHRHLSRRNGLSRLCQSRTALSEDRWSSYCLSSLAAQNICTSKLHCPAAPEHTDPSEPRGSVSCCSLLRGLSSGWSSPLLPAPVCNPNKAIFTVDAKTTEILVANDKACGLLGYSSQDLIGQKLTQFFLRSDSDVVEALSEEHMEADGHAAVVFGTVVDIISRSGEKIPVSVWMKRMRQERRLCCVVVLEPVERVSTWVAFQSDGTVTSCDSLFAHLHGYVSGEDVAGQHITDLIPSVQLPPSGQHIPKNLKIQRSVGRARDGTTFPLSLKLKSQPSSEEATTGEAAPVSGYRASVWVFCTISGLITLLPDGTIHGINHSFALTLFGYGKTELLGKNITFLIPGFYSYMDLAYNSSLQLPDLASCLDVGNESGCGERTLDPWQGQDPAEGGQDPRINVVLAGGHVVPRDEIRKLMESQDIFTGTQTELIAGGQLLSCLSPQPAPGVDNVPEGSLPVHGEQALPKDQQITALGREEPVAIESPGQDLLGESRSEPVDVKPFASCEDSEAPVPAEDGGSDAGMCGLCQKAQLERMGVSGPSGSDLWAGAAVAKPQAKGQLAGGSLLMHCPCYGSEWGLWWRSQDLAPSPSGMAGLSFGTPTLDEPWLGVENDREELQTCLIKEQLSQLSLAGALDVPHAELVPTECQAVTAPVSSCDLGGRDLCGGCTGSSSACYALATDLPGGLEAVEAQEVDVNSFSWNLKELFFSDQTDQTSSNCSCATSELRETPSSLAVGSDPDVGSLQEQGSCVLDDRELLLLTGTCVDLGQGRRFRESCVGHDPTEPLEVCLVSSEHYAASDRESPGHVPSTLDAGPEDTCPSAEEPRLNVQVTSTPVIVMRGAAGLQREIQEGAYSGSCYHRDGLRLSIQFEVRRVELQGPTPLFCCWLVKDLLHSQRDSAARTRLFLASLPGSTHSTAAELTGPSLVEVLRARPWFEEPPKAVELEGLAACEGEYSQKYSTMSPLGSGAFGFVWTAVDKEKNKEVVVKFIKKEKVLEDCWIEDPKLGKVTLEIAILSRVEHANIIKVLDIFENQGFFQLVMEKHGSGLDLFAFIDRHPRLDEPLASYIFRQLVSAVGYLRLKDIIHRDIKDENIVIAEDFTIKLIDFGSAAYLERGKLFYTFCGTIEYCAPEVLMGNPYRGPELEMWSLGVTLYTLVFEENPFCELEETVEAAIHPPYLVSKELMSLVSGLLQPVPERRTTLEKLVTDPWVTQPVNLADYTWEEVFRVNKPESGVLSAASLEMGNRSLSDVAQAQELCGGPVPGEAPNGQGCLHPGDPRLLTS
Serine/threonine-protein kinase MARK2 (Homo sapiens), sequence (Q7KZI7 whole entry, the tested form may be a part): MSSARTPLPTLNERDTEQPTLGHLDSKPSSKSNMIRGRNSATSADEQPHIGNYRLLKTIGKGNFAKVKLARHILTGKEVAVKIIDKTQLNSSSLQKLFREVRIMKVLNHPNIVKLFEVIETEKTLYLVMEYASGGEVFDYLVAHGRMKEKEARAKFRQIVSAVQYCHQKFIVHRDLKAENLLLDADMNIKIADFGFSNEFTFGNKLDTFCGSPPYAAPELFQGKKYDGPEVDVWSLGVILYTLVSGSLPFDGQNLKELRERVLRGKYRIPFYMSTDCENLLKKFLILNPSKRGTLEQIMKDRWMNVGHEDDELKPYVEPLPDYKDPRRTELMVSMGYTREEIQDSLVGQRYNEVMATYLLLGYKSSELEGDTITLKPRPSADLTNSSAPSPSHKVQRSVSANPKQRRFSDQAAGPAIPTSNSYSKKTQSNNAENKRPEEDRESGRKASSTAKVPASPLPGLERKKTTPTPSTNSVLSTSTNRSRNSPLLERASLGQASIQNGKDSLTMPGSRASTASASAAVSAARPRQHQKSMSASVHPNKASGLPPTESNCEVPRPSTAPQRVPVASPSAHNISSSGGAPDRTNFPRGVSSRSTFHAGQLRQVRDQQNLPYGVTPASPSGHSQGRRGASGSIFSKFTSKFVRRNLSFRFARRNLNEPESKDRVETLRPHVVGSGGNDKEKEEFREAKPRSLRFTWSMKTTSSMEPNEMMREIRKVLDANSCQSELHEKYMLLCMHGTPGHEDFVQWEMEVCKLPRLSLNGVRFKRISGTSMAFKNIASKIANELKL

Row | SMILES | inhibition [1] [%] | inhibition [2] [%] | inhibition [3] [%] | inhibition [4] [%] | inhibition [5] [%] | inhibition [6] [%] | inhibition [7] [%] | inhibition [8] [%] | inhibition [9] [%] | inhibition [10] [%]
1 | c1ccc(-c2n[nH]cc2-c2ccnc(-c3ccc(OCCN4CCOCC4)cc3)c2)nc1 | 6.97 | 4.29 | 2.12 | 3.14 | 5.98 | -1.14 | -3.23 | 1.29 | 1.87 | 7.01
2 | FC(F)(F)c1cccc(Nc2nccc(-c3cnn4nc(-c5ccccc5)ccc34)n2)c1 | 0.61 | 0.34 | 0.28 | 3.06 | 6.39 | 2.99 | 2.77 | 0.96 | -0.68 | 0.77
3 | Cc1ccc(C(=O)NC2CCC2)cc1-c1ccc(C(=O)NCC2CC2)cc1 | 0.79 | 0.3 | -1.21 | 2.32 | 2.85 | 3.61 | 2 | 0.78 | 1.55 | -0.51
4 | O=C(NCC1CC1)c1ccc(-c2cccc(C(=O)NC3CC3)c2)cc1 | 1.08 | 0.62 | -1.02 | 1.06 | -2.22 | 2.3 | -1.04 | 0.15 | 0.34 | 0.75
5 | NC(=O)c1cc(-c2ccc(F)cc2)cc(-c2ccncc2)c1N | -0.63 | -1.01 | -1.24 | 5.8 | 5.92 | 4.55 | 5.76 | 0.02 | 1.09 | -0.12
6 | COc1cc2ncn(-c3cc(OCCc4ccccc4)c(C(N)=O)s3)c2cc1OC | 2.11 | 0.16 | -0.56 | 3.81 | 2.4 | 1.37 | 0.33 | -0.26 | -0.29 | -0.04
7 | CCS(=O)(=O)c1ccc(OC)c(Nc2ncc(-c3ccccc3Cl)o2)c1 | -0.17 | 1.42 | 0.93 | 1.33 | 1.36 | 1.67 | 0.7 | -0.02 | 1.67 | -0.56
8 | COc1ccc(C2=C(N3CCc4ccccc43)C(=O)NC2=O)cc1 | 1.74 | 0.07 | -0.29 | 3.26 | 6.35 | 7.25 | 4.69 | 0.52 | 4.09 | 0.18
9 | CCc1nccc2c1nc(-c1nonc1N)n2CC | 1.67 | 0.71 | 0.86 | 3.65 | 1.98 | -0.2 | -2.03 | 0.32 | 1.23 | 0.4
10 | COc1ccc2cc(-c3c(-c4ccncc4)nc(-c4ccc([S+](C)[O-])cc4C)n3C)ccc2c1 (stereo not given) | -1.74 | -0.31 | -0.06 | -0.07 | 0.13 | -1.33 | -1.4 | 0.66 | 0.72 | -0.27
11 | NC(=O)c1ccc(Oc2nccc(-c3c(-c4ccc(F)cc4)ncn3C3CCNCC3)n2)cc1 | 4.02 | -1.25 | -0.29 | 3.06 | 5.58 | 5.89 | 5.72 | 0.9 | 1.7 | -0.5
12 | CS(=O)(=O)CCNCc1ccc(-c2ccc3ncnc(Nc4ccc(OCc5ccccc5)c(Br)c4)c3c2)o1 | -0.56 | -0.29 | 0.16 | 7 | 3.21 | 5.03 | 4.55 | -0.99 | -0.09 | -3.07
13 | O=C(Nc1n[nH]c2nc(-c3ccc(O)cc3)c(Br)cc12)C1CC1 | 5.24 | 0.21 | 0.71 | 7.64 | 10.7 | 6.68 | 7.34 | 19.7 | 65.5 | 45.5
14 | O=C(Nc1n[nH]c2cc(-c3cc(F)ccc3F)ccc12)C1CC1 | -0.47 | -1.13 | -2.73 | 4.9 | 5.59 | 3.06 | 1.94 | -0.51 | 1.3 | 0.05
15 | CCC(=O)Nc1ccc(C)c(-c2ccc(C(=O)NCC3CC3)cc2)c1 | 1.92 | -0.16 | -0.9 | 1.26 | 4.36 | 2.68 | 2.43 | 1.37 | 1.55 | -2.01
16 | CNC(=O)c1cncc(/C=C/c2c(C)cccc2C)c1 | 0.9 | 1.4 | 0.92 | 0.1 | -0.59 | 2.11 | 0.8 | 0.92 | 1.36 | -4.04
17 | NC(=O)Cc1ccccc1Oc1nccc(-c2c(-c3ccc(F)cc3)ncn2C2CCNCC2)n1 | 2.22 | 0.15 | -0.7 | 4.43 | 6.28 | 2.61 | 0.83 | 0.4 | 0.97 | 0.18

Row | SMILES | inhibition [1] [%] | inhibition [2] [%] | inhibition [3] [%] | inhibition [4] [%] | inhibition [5] [%] | inhibition [6] [%] | inhibition [7] [%] | inhibition [8] [%] | inhibition [9] [%] | inhibition [10] [%]
18 | O=C1NC(=O)C(c2cccc(Cl)c2)=C1Nc1ccc(Cl)c(C(=O)O)c1 | 0.4 | 0.25 | 1.42 | 3.55 | 5.32 | 4.58 | 5.29 | -0.66 | -0.28 | -0.18
19 | CS(=O)(=O)CCNCc1cc(-c2cc3c(Nc4ccc(OCc5cccc(F)c5)c(Cl)c4)ncnc3s2)cs1 | 0.65 | -1.66 | -1.38 | 1.42 | 3.57 | 3.77 | 4.76 | 1.41 | 2.26 | -0.84
20 | NS(=O)(=O)c1ccc(N/N=C2\C(=O)Nc3ccc(C(=O)NCCCn4ccnc4)cc32)cc1 | 9.93 | 0.17 | 2.55 | 9.94 | 25.8 | 3.91 | 10 | 2.53 | 15.6 | 0.82
21 | COc1cc(C)c(N(C)C(=O)CN(C)C)cc1Nc1nc(Nc2cccc(F)c2C(N)=O)c2cc[nH]c2n1 | 1.79 | 0.61 | -1.13 | -1.13 | 2.95 | 3.64 | -0.16 | 1.05 | 3.33 | -3.42
22 | CCS(=O)(=O)c1ccc(OC)c(Nc2ncc(-c3cccc(-c4ccccc4F)c3)o2)c1 | 0.68 | -0.22 | -0.96 | 1.99 | 9.38 | 0.01 | -0.67 | -0.29 | 5.63 | 0.1
23 | N#Cc1ccc(Oc2nccc(-c3c(-c4ccc(F)cc4)ncn3C3CCNCC3)n2)cc1 | -1.45 | -0.29 | -0.33 | 5.34 | 6.84 | 4.1 | 4.74 | 1.27 | 2.26 | -0.01
24 | Clc1ccc(CNc2nccc(-c3cnn4ncccc34)n2)cc1 | 2.93 | 0.92 | 1.97 | -0.23 | 5.35 | 2.58 | 2.28 | 1.63 | 3.93 | -0.52
25 | O=C(Nc1n[nH]c2nc(-c3ccco3)ccc12)C1CC1 | 0.11 | 0.36 | -0.43 | 1.05 | 3.2 | 0.75 | -0.31 | 1.36 | 0.54 | 0.1
26 | Fc1ccc(-c2c(-c3ccncc3)nc3n2CCS3)cc1 | 1.79 | -0.68 | -0.44 | 4.14 | 4.63 | 1.99 | 3.28 | -0.78 | 0.06 | -3.15
27 | CN1CCN(CCCNc2nc3ccc(Oc4ccc(NC(=O)Nc5cc(C(F)(F)F)ccc5F)cc4)cc3[nH]2)CC1 | 2.75 | 1.07 | -1.18 | -0.01 | 0.68 | 2.23 | -0.8 | 0.7 | 0.87 | -1.87
28 | COc1ccc2cc(-c3c(-c4ccncc4)nc(-c4ccc(S(C)(=O)=O)cc4C)n3C)ccc2c1 | 1.75 | -0.05 | 2.36 | 5.34 | 5.99 | 5.31 | 5.26 | 2.41 | 2.08 | 0.92
29 | COc1cccc(/C=N/Nc2ncnc3c2cnn3-c2cccc(OC)c2)c1 | 0.57 | -0.3 | -1.16 | 0.94 | 2.68 | 3.6 | 2.4 | 0.63 | 1.58 | -0.75
30 | Fc1ccc(-c2ncn(C3CCNCC3)c2-c2ccnc(Oc3ccc4c(c3)OCO4)n2)cc1 | 2.68 | 0.16 | 1.32 | 6.43 | 6.48 | 7.66 | 5.8 | 0.83 | 2.07 | -0.04
31 | COc1ccc(-c2ccc3c(NC(=O)C4CC4)n[nH]c3n2)cc1 | -0.61 | 0.2 | 2.17 | 5.12 | 7.79 | 0.93 | 5.44 | -0.29 | -0.78 | -0.37
32 | Fc1ccc(-c2nc3n(c2-c2ccncc2)CCS3)cc1 | 1.88 | -0.27 | -1.64 | 5.2 | 4.39 | 4.24 | 2.33 | 0.77 | 2.11 | -3.25
33 | C/C(Nc1ccc(S(N)(=O)=O)cc1)=C1/C(=O)Nc2ccccc21 | 18.6 | -1.08 | -1.37 | 5.53 | 29.9 | -0.73 | 19.6 | 0.43 | 2.86 | 0.75
34 | CCc1cccc(CC)c1/C=C/c1cncc(C(=O)NC)c1 | 1.59 | 0.55 | -0.71 | 0.98 | 3.16 | 3.56 | 0.53 | 1.04 | 1.26 | -0.07

— ChEMBL document CHEMBL1961873, “Compounds: GSK PKIS; Assays: Nanosyn kinase panel” (2012)
